The campaign covered roughly 16,000 compounds. About 5,100 (32%) were called active. Another 25% or so got no clear call; they are omitted. Calls come from the whole dose curve; as a rule, active = well fitted curve in the direction sought with a large enough effect; inconclusive = small, poorly fitted or top-dose-only effect, or effect the other way; inactive = no such curve, though single readings can be large or run the other way. This is one part of the list.
These molecules were tested against Cytochrome P450 3A4 (Homo sapiens) (UniProt P08684) (assay: Cytochrome panel assay with activity outcomes). Details: recombinant CYP, pro-luciferin dealkylation, luminescence, p450-cyp3a4; series mostly up to 57.1 µM; activity, negative = inhibition: at the top concentration.
Sequence of Cytochrome P450 3A4 (Homo sapiens) (P08684 whole entry, looked up): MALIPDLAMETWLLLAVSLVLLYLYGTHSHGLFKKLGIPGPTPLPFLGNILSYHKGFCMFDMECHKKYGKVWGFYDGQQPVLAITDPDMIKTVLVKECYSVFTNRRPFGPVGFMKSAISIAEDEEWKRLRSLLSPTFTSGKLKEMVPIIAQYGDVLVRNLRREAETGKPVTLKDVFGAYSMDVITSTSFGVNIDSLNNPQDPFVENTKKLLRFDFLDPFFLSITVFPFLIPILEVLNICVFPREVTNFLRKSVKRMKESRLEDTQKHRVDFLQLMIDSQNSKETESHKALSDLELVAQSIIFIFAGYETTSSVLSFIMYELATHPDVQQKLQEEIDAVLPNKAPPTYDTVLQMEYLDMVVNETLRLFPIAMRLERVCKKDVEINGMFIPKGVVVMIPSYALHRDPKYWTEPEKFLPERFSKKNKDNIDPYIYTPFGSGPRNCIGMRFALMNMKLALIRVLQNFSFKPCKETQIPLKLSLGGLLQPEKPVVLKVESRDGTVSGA
% is set by controls: 0 for no effect and ±100 for the full control effect.

Q: `COC(=O)c1ccc(NC(=S)N2CCN(Cc3cccc(C)c3)CC2)cc1` was tested. Which AC50 did it give?
A: The AC50 was 12.6 µM (active).

Q: With `CN(C)CCNC(=S)Nc1cccc(Cl)c1` as the molecule, how does the “activity, negative = inhibition” value read?
A: Its value is 21.6% (inactive).

Q: `Cc1cnc(CNc2nc(-c3ccc4c(c3)OCO4)nc3ccccc23)cn1` was tested. Which AC50 did it give?
A: Its AC50 is 0.794 µM (active).

Q: How did the activity, negative = inhibition turn out when `CCOC(=O)CCN1C(=O)[C@H]2[C@H]3[C@H](O)[C@H](O)C/C(=N/OCC(C)C)[C@@H]3CC[C@@H]2C1=O` was run?
A: Its activity, negative = inhibition is -27.7% [at 11.4 µM] (inactive).

Q: `O=C(Nc1cccc2ccccc12)c1ccccc1` was tested. Which AC50 did it give?
A: The AC50 was 3.16 µM (active).

Q: How did the AC50 turn out when `COc1cc(/C=N/O)cc(Br)c1OCc1cccc(Cl)c1` was run?
A: The AC50 was 14.1 µM (active).

Q: `COc1ccc2[nH]cc(CCNc3cc(-c4ccc(C(=O)N(C)C)cc4)ncn3)c2c1` was tested. Which AC50 did it give?
A: The AC50 was 6.31 µM (active).

Q: `c1ccc(-c2nc3ccccc3o2)nc1` was tested. Which “activity, negative = inhibition” value did it give?
A: Its value is -18.2% (inactive).

Q: `Cc1ccccc1CSc1nccn1-c1ccccc1` was tested. Which AC50 did it give?
A: Its AC50 is 5.01 µM (active).

Q: With `CCOc1c(OC(C)=O)ccc(/C=C/c2ccc3cccc(OC(C)=O)c3n2)c1[N+](=O)[O-]` as the molecule, how does the AC50 read?
A: The AC50 was 10 µM (active).

Q: Which “activity, negative = inhibition” value does the source give for `FC(F)(F)c1ccccc1-c1nccc(N2CCNCC2)n1` here?
A: Its value is -10.8% (inactive).

Q: Which “activity, negative = inhibition” value does the source give for `CCOC(=O)C1CCN(C(=O)C2CCN(S(=O)(=O)N3CCCC3)CC2)CC1` here?
A: Its value is 6.47% (inactive).

Q: `CC(C)CC1CC(=O)OC1(C)C(=O)CSc1nc2ccccc2s1` (stereo not drawn) was tested. Which AC50 did it give?
A: The AC50 was 15.8 µM (active).

Q: With `O=C(Nc1ccc(-n2nncc2-c2ccco2)cc1)c1ccc(F)cc1` as the molecule, how does the AC50 read?
A: Its AC50 is 0.708 µM (active).

Q: Which “activity, negative = inhibition” value does the source give for `COC(=O)c1ccc(C#CC(NP(=O)(c2ccccc2)c2ccccc2)c2ccccc2)cc1` (stereo not drawn) here?
A: The value was -25.5% (inactive).

Q: Which AC50 does the source give for `COc1cccc(NS(=O)(=O)c2ccc3[nH]cc(C(=O)NCCN4CCOCC4)c(=O)c3c2)c1` here?
A: Its AC50 is 2.82 µM (active).

Q: Which AC50 does the source give for `CCC/C=C(\CCC)C(NC(=O)c1cccs1)c1ccc(C(F)(F)F)cc1` (stereo not drawn) here?
A: The AC50 was 2.51 µM (active).

Q: With `CN(CC(=O)Nc1cccc2c1CCCC2)S(=O)(=O)c1ccc(Br)cc1` as the molecule, how does the AC50 read?
A: Its AC50 is 8.91 µM (active).

Q: With `O=C(CSCc1ccccc1)Nc1cccc(C(=O)Nc2ccccc2C(=O)O)c1` as the molecule, how does the AC50 read?
A: Its AC50 is 14.1 µM (active).

Q: With `Cc1ccc2[nH]c3c(c2c1)CN(C(=O)CN1c2ccc(F)cc2CCC1C)CC3` (stereo not drawn) as the molecule, how does the AC50 read?
A: Its AC50 is 8.91 µM (active).

Q: Which AC50 does the source give for `Cc1ccc(OCC(=O)Nc2ccccc2N2CCOCC2)c(C)c1` here?
A: Its AC50 is 14.1 µM (active).

Q: With `CN(Cc1ccco1)c1ncnc2ccc(-c3cccnc3)cc12` as the molecule, how does the AC50 read?
A: The AC50 was 3.98 µM (active).

Q: `Nc1ccc(Sc2cnn(-c3ccccc3)c(=O)c2Cl)cc1` was tested. Which AC50 did it give?
A: Its AC50 is 8.91 µM (active).

Q: Which AC50 does the source give for `CN(C)c1nccc(N(Cc2ccccc2)Cc2ccccc2)c1C#N` here?
A: The AC50 was 12.6 µM (active).

Q: Which AC50 does the source give for `C=CCn1cc(/C=N\NC(=O)c2cc3c(ccc4ccccc43)o2)c2ccccc21` here?
A: The AC50 was 10 µM (active).

Q: Which “activity, negative = inhibition” value does the source give for `CCc1ccc(N2CC(C(=O)N/N=C/c3cccc([N+](=O)[O-])c3)CC2=O)cc1` (stereo not drawn) here?
A: The value was -50% (inactive).

Q: Which “activity, negative = inhibition” value does the source give for `COc1ccc(C(C)=O)c(OC(=O)c2ccco2)c1` here?
A: Its value is -5.71% (inactive).

Q: `O=C(O)C(Cl)(c1ccccc1)c1ccccc1` was tested. Which activity, negative = inhibition did it give?
A: Its activity, negative = inhibition is -5.68% [at 11.4 µM] (inactive).

Q: How did the “activity, negative = inhibition” value turn out when `NC(=O)C1(N2CCCCC2)CCN(C(=S)Nc2ccc(Cl)cc2)CC1` was run?
A: Its value is -18% (inactive).

Q: How did the “activity, negative = inhibition” value turn out when `COc1cccc(C(c2c(C)[nH]n(-c3ccccc3)c2=O)c2c(C)[nH]n(-c3ccccc3)c2=O)c1O` was run?
A: The value was 2.06% (inactive).

Q: For `COc1ccc(CNc2ccnc(-c3cccc(NS(C)(=O)=O)c3)n2)c(OC)c1`, which AC50 is on record?
A: The AC50 was 3.98 µM (active).

Q: With `CCOC(=O)N1CCN(Cc2nc3c(c(=O)[nH]c(=O)n3C)n2Cc2ccccc2C)CC1` as the molecule, how does the AC50 read?
A: Its AC50 is 3.98 µM (active).

Q: `Nc1ccc(S(=O)(=O)Nc2ccc(Cl)nn2)cc1` was tested. Which activity, negative = inhibition did it give?
A: The activity, negative = inhibition was -19.2% [at 25.6 µM] (inactive).

Q: For `c1cn(-c2ncnc3ccc(-c4ccoc4)cc23)cn1`, which AC50 is on record?
A: The AC50 was 0.631 µM (active).

Q: With `CC(C)=CCc1c2c(c3occ(-c4ccc(O)c(O)c4)c(=O)c3c1O)C=CC(C)(C)O2` as the molecule, how does the activity, negative = inhibition read?
A: Its activity, negative = inhibition is 0.0575% [at 11.4 µM] (inactive).

Q: With `CN1CCN(c2ncc3ncc(=O)n(-c4ccccc4)c3n2)CC1` as the molecule, how does the “activity, negative = inhibition” value read?
A: Its value is -3.73% (inactive).

Q: How did the AC50 turn out when `CCc1nc(SCC(=O)NCCc2ccccc2)c2oc3ccccc3c2n1` was run?
A: Its AC50 is 3.55 µM (active).

Q: For `CC1(C)CCCN(C(=O)c2coc(=O)c(Br)c2)C1`, which “activity, negative = inhibition” value is on record?
A: The value was -4.49% (inactive).

Q: How did the AC50 turn out when `CC(C)(C)C(=O)NC(c1ccc(Cl)cc1)[C@]1(C)C[C@H]1C1CCCCC1` (stereo partly drawn) was run?
A: Its AC50 is 12.6 µM (active).

Q: How did the “activity, negative = inhibition” value turn out when `CCOCC(=O)Nc1cc(-c2cn3cccnc3n2)ccc1C` was run?
A: The value was 24.8% (inactive).

Q: How did the “activity, negative = inhibition” value turn out when `O=C(/C=C/c1ccccc1)NNC(=O)c1cccnc1` was run?
A: The value was -12% [at 2.29 µM] (inactive).

Q: For `CN(C)CCCNc1c(C(=O)O)cnc2c1cnn2C`, which “activity, negative = inhibition” value is on record?
A: Its value is 2.18% (inactive).

Q: With `O=C(NCc1ccc2c(c1)OCO2)C1CC(=O)N(C2CCCC2)C1` (stereo not drawn) as the molecule, how does the AC50 read?
A: The AC50 was 4.47 µM (active).

Q: With `N#C/C(=C\c1ccc(O)c(O)c1)C(=O)NCCCc1ccccc1` as the molecule, how does the AC50 read?
A: The AC50 was 2.51 µM (active).

Q: `CC(C)CC(c1nnnn1C(C)C)N1CCN(c2ccccc2)CC1` (stereo not drawn) was tested. Which AC50 did it give?
A: The AC50 was 3.98 µM (active).

Q: With `COc1cc2c(cc1OC)C(C(=O)Nc1ccccn1)C(c1cccnc1)N(C)C2=O` (stereo not drawn) as the molecule, how does the activity, negative = inhibition read?
A: The activity, negative = inhibition was -22% [at 11.4 µM] (inactive).

Q: Which activity, negative = inhibition does the source give for `CN(C)Cc1ccc(C(C)(C)C)cc1-c1cc(C(C)(C)C)ccc1CN(C)C` here?
A: The activity, negative = inhibition was 0.94% [at 11.4 µM] (inactive).

Q: With `CC(=O)c1c(N=CN(C)C)nc(C)nc1-c1ccccc1` as the molecule, how does the “activity, negative = inhibition” value read?
A: The value was -8.85% (inactive).

Q: Which “activity, negative = inhibition” value does the source give for `N=C(C[C@@H](O)COc1ccccc1-c1ccccc1)N1CCCCC1` here?
A: Its value is -25.3% (inactive).

Q: Which activity, negative = inhibition does the source give for `COC(=O)C/C=C\[C@H](C)[C@@H](OC)c1ccccc1Br` here?
A: Its activity, negative = inhibition is -22.3% [at 11.4 µM] (inactive).

Q: Which “activity, negative = inhibition” value does the source give for `CCc1ccc2c(c1)c(N=NC1=NC(=O)CS1)c(O)n2CC` here?
A: The value was -22.3% (inactive).

Q: Which AC50 does the source give for `CCOC(=O)C1=C(CSc2nc3ccccc3s2)NC(=O)NC1c1cccc([N+](=O)[O-])c1` (stereo not drawn) here?
A: Its AC50 is 6.31 µM (active).

Q: For `O=C(O)[C@@H]1CCCN1Cc1ccc2c(c1)OCO2`, which activity, negative = inhibition is on record?
A: The activity, negative = inhibition was -11.9% [at 11.4 µM] (inactive).

Q: For `COC(=O)N1CCC2(CCN(C(=O)NC(C)C)CC2)CC1`, which “activity, negative = inhibition” value is on record?
A: Its value is -3.12% (inactive).

Q: Which “activity, negative = inhibition” value does the source give for `CN1CCN(c2cc(-c3ccc(N(C)C)cc3)ncn2)CC1` here?
A: Its value is -24.7% (inactive).

Q: For `CCOc1ccc(-c2cc(CCCC(=O)Nc3cc(OC)ccc3OC)no2)cc1`, which AC50 is on record?
A: Its AC50 is 3.55 µM (active).

Q: Which “activity, negative = inhibition” value does the source give for `O=C(c1csnn1)N1CCC2(CCN(Cc3nccs3)CC2)CC1` here?
A: Its value is 19.9% (inactive).

Q: How did the AC50 turn out when `CCC/C=C(\CCC)C(NC(=O)c1cccs1)c1ccc(C(=O)OC)cc1` (stereo not drawn) was run?
A: Its AC50 is 1.26 µM (active).

From PubChem BioAssay AID1851 (National Center for Advancing Translational Sciences (NCATS), 2009)
